# Reference: publication PMC4336329 (PLoS ONE, 2015)
# The whole screen tested about 310,000 compounds, of which about 14,000 (4.5%) showed an effect of 50% or more. The effect is printed as a negative number. Only a selection was taken, and strong results are over-represented in it overall.
# Target: human ether-à-go-go-related gene (hERG) potassium channel (human, UniProt Q12809)
# Assay: primary screen, population patch clamp on CHO cells stably expressing hERG; higher = less effect of the substance
# 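Note: peak tail current of the secondary pulse compared with the same well before compound.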
# Chain of human ether-à-go-go-related gene (hERG) potassium channel (Q12809 whole entry, looked up): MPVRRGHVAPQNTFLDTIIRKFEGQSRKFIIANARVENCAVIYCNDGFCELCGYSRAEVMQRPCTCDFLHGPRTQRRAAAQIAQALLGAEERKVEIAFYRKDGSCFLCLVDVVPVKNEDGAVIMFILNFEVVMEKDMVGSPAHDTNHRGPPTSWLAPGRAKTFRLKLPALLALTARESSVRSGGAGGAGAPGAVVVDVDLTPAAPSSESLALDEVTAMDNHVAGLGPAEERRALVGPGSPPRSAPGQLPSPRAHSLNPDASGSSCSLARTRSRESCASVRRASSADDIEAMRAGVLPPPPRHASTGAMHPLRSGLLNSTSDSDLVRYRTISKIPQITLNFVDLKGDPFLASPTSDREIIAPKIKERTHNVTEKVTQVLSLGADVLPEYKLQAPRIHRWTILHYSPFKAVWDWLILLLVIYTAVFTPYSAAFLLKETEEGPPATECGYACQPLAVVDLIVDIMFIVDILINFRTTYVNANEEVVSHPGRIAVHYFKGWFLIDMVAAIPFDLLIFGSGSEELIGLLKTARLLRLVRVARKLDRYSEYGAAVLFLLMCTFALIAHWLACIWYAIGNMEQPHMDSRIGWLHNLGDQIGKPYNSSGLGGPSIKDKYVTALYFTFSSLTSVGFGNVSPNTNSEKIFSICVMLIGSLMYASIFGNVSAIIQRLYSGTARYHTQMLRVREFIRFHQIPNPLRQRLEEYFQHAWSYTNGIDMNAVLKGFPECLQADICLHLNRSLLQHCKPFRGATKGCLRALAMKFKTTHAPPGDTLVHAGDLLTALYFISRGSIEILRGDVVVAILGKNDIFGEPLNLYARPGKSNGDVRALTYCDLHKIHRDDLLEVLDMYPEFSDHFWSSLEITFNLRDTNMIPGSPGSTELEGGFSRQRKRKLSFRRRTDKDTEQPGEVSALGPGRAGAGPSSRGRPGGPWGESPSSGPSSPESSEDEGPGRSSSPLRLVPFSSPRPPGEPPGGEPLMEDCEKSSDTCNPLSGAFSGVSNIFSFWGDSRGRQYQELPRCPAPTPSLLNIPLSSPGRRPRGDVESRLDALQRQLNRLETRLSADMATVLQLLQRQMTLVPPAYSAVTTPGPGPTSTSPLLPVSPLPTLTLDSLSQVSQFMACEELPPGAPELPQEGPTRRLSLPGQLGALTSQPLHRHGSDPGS
row,SMILES,"hERG current change (%, negative = inhibition) at 10uM [%]"
1,COc1ccc(CCn2c(C3CCCCC3)nc3c(c(=O)c4ccccc4n3C)c2=O)cc1OC,-8.08
2,COc1cc(OC)c(OC)cc1CN1CCN(C(=O)Cc2ccccc2)CC1.O=C(O)C(=O)O,5.5
3,CC(C)C(=O)c1cn(CC(=O)NCc2ccc3c(c2)OCO3)c2ccccc12,16
4,O=C1c2ccc(Oc3ccc([N+](=O)[O-])cc3)cc2C(=O)N1CCCO,-60.8
5,CC(OC(=O)CCCOc1ccccc1)C(=O)NC(N)=O (stereo not shown),9
6,CCCNc1nc(Nc2ccc(C)cc2)nc(N2CCCC2)n1,-30.6
7,O=C1C=C(c2ccccc2)C[C@H](c2cccs2)[C@H]1n1cnc([N+](=O)[O-])c1,-18.8
8,COc1ccc(NC(=O)C2CCCN(CCCc3ccccc3)C2)cc1OCC(C)C.O=C(O)/C=C/C(=O)O (stereo not shown),-52.1
9,COc1ccc(C(=O)NCC(=O)OCC(=O)NCCC2=CCCCC2)cc1,-12.7
10,O=C(c1ccco1)N1CCN(C(=O)c2ccc(COc3ccc(F)cc3)o2)CC1,-62.6
11,CCCCCCNC(=O)N[C@H](Cc1ccc(O)cc1)C(=O)NCCC[C@H]1CN2C(=NC[C@H]2CCC)N1CC1CCC1,9.27
12,Cn1c(=O)c2c([nH]c(=S)n2Cc2ccc(Cl)cc2)n(C)c1=O,17
13,Nc1ccc(C(=O)Nc2ccccc2C(=O)O)cc1,10.2
14,O=C(COc1ccc(Br)cc1)N1CCOCC1,-0.627
15,Cc1nn(Cc2ccccc2Cl)c(C)c1C(=O)OCC(=O)N1CC(C)OC(C)C1 (stereo not shown),1.43
16,CCOC(=O)N1CCN(Cc2nc3c(c(=O)n(C)c(=O)n3C)n2Cc2ccc(F)cc2)CC1,-36.2
17,O=C(CCn1c(=O)oc2ccccc21)NCCCN1CCN(c2ccc(F)cc2)CC1,-66.2
18,CCOc1ccc(Cn2nnc(C(=O)NCc3ccc(OC)cc3)c2N)cc1,6.41
19,Cc1cc2nc3n(c2cc1C)CC1CC(C(=O)NCc2ccco2)N(C)C31 (stereo not shown),-29
20,COc1ccc(-n2cc(-c3ccc(OC(F)F)cc3)[n+]3c2CCCCC3)cc1.[Br-],-76.3
21,Cc1ccc2nc(C)cc(Nc3ccc([N+](=O)[O-])cc3)c2c1,-14.4
22,COC(=O)c1scc(C)c1NC(=O)CC1NCCNC1=O (stereo not shown),11.9
23,COc1cc2c(cc1NC(=O)CCC(=O)O)oc1ccccc12,18.5
24,CCOC(=O)c1ccc(-n2c(CN3CCC(C(N)=O)CC3)nc3ccc([N+](=O)[O-])cc3c2=O)cc1,-27.3
25,O=C(CCN1C(=O)c2ccccc2S1(=O)=O)N1CCN(c2ccc(F)cc2)CC1,-61.9
26,CC(=O)N(Cc1ccccc1)c1ccccc1C(=O)O,13.1

row,SMILES,"hERG current change (%, negative = inhibition) at 10uM [%]"
1,COc1ccc(C)cc1NC(=O)CN1CCN(C/C=C/c2ccccc2)CC1,-78.3
2,COC(=O)c1ccc(N2CCc3ccccc32)c([N+](=O)[O-])c1,10.5
3,O=C1CC(c2ccccc2)CCc2sccc2N1 (stereo not shown),-5.86
4,CCCCn1c(-c2cccc(Br)c2)nc2cc3[nH]c(=O)c(C(C)C)nc3cc21,4.08
5,Cc1nc2ccccc2c(=O)n1-c1cccc(NS(=O)(=O)c2ccccc2)c1,-20.9
6,CCN1CCN(C(=O)c2ccc(CNS(=O)(=O)c3cccc(OC)c3)cc2)CC1,40.7
7,CCOc1ccc2nc(C)cc(C(=O)O)c2c1,-2.09
8,CCOc1ccc(-c2nnn(CC(=O)N3CCCC3)n2)cc1OCC,13.8
9,COCCn1c(-c2ccco2)nc2nc3ccccc3nc21,2.99
10,CCCCN1C(=O)C(=O)N(CC(=O)N2CCN(c3ccccc3)CC2)C1=O,3.67
11,CO/N=C/C=C1/N(C)c2ccccc2C1(C)C,19.8
12,Fc1ccc(-n2cc(CNCCc3ccncc3)c(-c3ccccc3Cl)n2)cc1,-75.2
13,COc1ccc(CCN2CC(C(=O)N(C)CCOc3ccccc3)CCC2=O)cc1 (stereo not shown),-57.2
14,COc1ccc(N(C)S(=O)(=O)c2ccc3c(c2)CCC(=O)N3)cc1,-9.5
15,CC(C)N1CCN(CC2COc3ccccc3O2)CC1.Cl (stereo not shown),-19.4
16,COc1ccc(S(=O)(=O)NCC(c2ccc3c(c2)OCO3)N2CCN(C)CC2)cc1OC (stereo not shown),-15.5
17,Cc1cc(NC(=O)c2cccc(S(=O)(=O)N3CCOCC3)c2)c2ccccc2n1,-16.2
18,CCC(CC)C(=O)N1CC(=O)Nc2ccc(F)cc2C1c1ccc(F)cc1 (stereo not shown),-27.8
19,Cc1cc(C)nc(/N=C2\NC(=O)CC(C(=O)O)N2CCc2c[nH]c3ccccc23)n1 (stereo not shown),12.8
20,NC(=O)COC(=O)c1ccccc1OCc1ccccc1,18.3
21,CCC(=NCCCn1ccnc1)c1c(O)n(Cc2ccccc2)c(=O)[nH]c1=O,-68
22,Cc1ccc(NC(=O)c2cccc(C(F)(F)F)c2)cc1NC(=O)c1[nH]cnc1C(N)=O,-1.07
23,CCCCC(=O)NC1(C(F)(F)F)NC(=O)N(C)C1=O (stereo not shown),11.3
24,O=C(NCCOc1ccccc1F)c1cc([N+](=O)[O-])ccc1N1CCOCC1,-45.1
25,Nc1nc2c(nc(SCc3ccccc3Br)n2C2OC(CO)C(O)C2O)c(=O)[nH]1 (stereo not shown),34.9
26,C=CCc1ccccc1OCC(O)CN1CCN(c2ccccc2OC)CC1.Cl (stereo not shown),-75.2

row,SMILES,"hERG current change (%, negative = inhibition) at 10uM [%]"
1,Cc1ccnc(NC(=O)CC(c2ccccc2)c2ccccc2)n1,30.5
2,COc1ccc(NC(=O)C(=O)NCCN2CCN(C(=O)C(c3ccccc3)c3ccccc3)CC2)cc1,-20.8
3,C=CCN1C(=O)C2(C(C(=O)c3ccc(C)o3)=C(O)C(=O)N2CCCN2CCOCC2)c2ccccc21 (stereo not shown),3.04
4,CCCCNC(=S)N(C)/N=C/c1ccc(OCC(=O)Nc2ccc(OC)cc2)c(OC)c1,-4.23
5,O=C(/C=C/c1ccccc1)C1C(=O)c2ccccc2C1=O,-0.201
6,COc1ccc(CNCCc2ccc3c(c2)OCO3)cc1Br.O=C(O)C(=O)O,-50.5
7,CCC(c1nnnn1CS(=O)(=O)c1ccc(C)cc1)N1CCN(c2nc3ccccc3s2)CC1 (stereo not shown),-4.38
8,COC(=O)CNC(=O)CSc1nnc(-c2ccc(OC)cc2)n1CC(C)C,4.97
9,CCCn1c(NCc2ccccc2NS(=O)(=O)c2ccc(C)cc2)nc2ccccc21,6.84
10,O=c1c(-c2ccc(Br)cc2)coc2c(CN3CCOCC3)c(O)ccc12,-20.7
11,COc1ccccc1NC(=O)N(CCN(C)C)Cc1cc2cc(C)ccc2[nH]c1=O,-50.2
12,O=C(NCCCN1CCOCC1)c1ccc([N+](=O)[O-])cc1[N+](=O)[O-],10.5
13,COc1ccc(-n2nc(C(=O)NCC(=O)NCCCN3CCOCC3)c3ccccc3c2=O)cc1Cl,-12.6
14,CCOC(=O)CSc1nnc(-c2ccccc2)o1,7.66
15,CCn1c(=O)c(C(=O)CC#N)c(N)n(Cc2ccccc2)c1=O,-4.73
16,COCCN1Cc2cccc(C(=O)N3CCN(c4cc(C)ccc4C)CC3)c2C1=O,-16.5
17,Brc1ccc(C2=Nn3cnnc3SC2)cc1,13.6
18,Cc1ccc(S(=O)(=O)Nc2cccc(C(=O)N3CCCC3)c2)cc1F,-0.933
19,Cc1ccccc1NC(=O)C1CCN(C2=NS(=O)(=O)c3ccccc32)CC1,-15.2
20,COc1cccc(C(=O)C2CCCN(Cc3cccc(-n4nc(C)cc4C)c3)C2)c1 (stereo not shown),-59.4
21,CC(C)=CCCC(C)CN1CCC(n2nccc2NC(=O)c2cccnc2)CC1 (stereo not shown),-52.1
22,COc1ccccc1NC(=O)c1ccc(C)c(S(=O)(=O)N2CCCCC2)c1,-8.22
23,NC(=O)C1=C[C@H](c2ccc(C(F)(F)F)cc2)C[C@H](OCCCCO)O1,-4.54
24,Cl.O=C(c1ccco1)N1CCN(CCCCOc2ccc(F)cc2)CC1,-74.4
25,COc1ccc(C(=O)NC(C)c2ccc(-n3ccnc3)cc2)cc1[N+](=O)[O-] (stereo not shown),-77.9
26,CC(C)(C)C(=O)OCCn1c(=O)c2cc3c(=O)n(CCOC(=O)C(C)(C)C)c(=O)c3cc2c1=O,25.5

row,SMILES,"hERG current change (%, negative = inhibition) at 10uM [%]"
1,Cc1c(OCC(=O)NCC(O)c2ccccc2)ccc2c3c(c(=O)oc12)CCC3 (stereo not shown),-8.23
2,CCOC(=O)C(=NC(C)CC)NNc1cccc(C(F)(F)F)c1 (stereo not shown),-1.86
3,CCOC(=O)CNC(=O)Cn1cnc2sc(C)c(S(=O)(=O)N3CCOCC3)c2c1=O,16.4
4,CN(C)CCNC(=O)c1c(NC(=O)c2ccccc2)sc2c1CCCC2,-25.9
5,CCCNC(=O)Cn1cccc1C(=O)c1ccccc1,14.7
6,CC1CCCN(C(=O)Nc2ccc(Br)cc2Cl)C1 (stereo not shown),-16.4
7,O=c1c2cc([N+](=O)[O-])cc([N+](=O)[O-])c2[nH]n1-c1ccccc1,17.2
8,OC(COC(c1ccccc1)c1ccccc1)CN1CCOCC1 (stereo not shown),-5.77
9,CSc1ccccc1NC(=O)CN(C)C(=O)C1CCN(C(=O)Nc2ccccc2)CC1,-11.4
10,O=C(C1=C(O)C(=O)N(c2ncccn2)C1c1ccc(Cl)cc1)c1ccco1 (stereo not shown),7.37
11,O=C(N[C@@H](Cc1ccccc1)C(=O)OCC(=O)N1CCOCC1)c1cccs1,-9.98
12,O=C(NC(CC(=O)N1CCN(c2ccccc2O)CC1)c1ccccc1)c1ccccc1Cl (stereo not shown),-70.6
13,Brc1ccc(CN2C3=NCCCN3c3ccccc32)cc1.Cl,-74.2
14,COc1cc(/C=N/NC(=O)c2ccc(Cl)cc2)ccc1OCC(=O)N1CC(C)OC(C)C1 (stereo not shown),-18.3
15,C[N+]1(CCCCSc2ccc(O)cc2)CCCCC1.[I-],-51.7
16,O=C(NCC1CCCO1)c1ccc2ccccc2n1 (stereo not shown),-3.04
17,S=c1nc(NCCc2ccccc2Cl)c2ccccc2[nH]1,20
18,Cc1cc(C)cc(N/C(N)=N/c2nc(C)cc(C)n2)c1,-50
19,COC(=O)c1ccc(NC(=O)CSc2nc(=O)cc(N)n2-c2ccccc2)cc1,12.8
20,O=C(NC(=S)Nc1ccc(CN2CCOCC2)cc1)c1cc2ccccc2o1,11.7
21,CCOC(=O)CNC(=O)CNC(=O)c1nn(-c2ccc(OC)c(Cl)c2)c(=O)c2ccccc12,2.21
22,CCN(Cc1ccccc1)C1CCN(Cc2ccccc2)CC1,-14.9
23,Cc1cccc(NC(=O)Nc2ccc(Cl)c(Cl)c2)n1,9.38
24,COc1ccc(-c2c[n+]3c4n2CCCCC4=C(c2ccccc2)C3)cc1.[Br-],-75.1
25,O=C(O)c1ccc2c(c1)SC1=NS(=O)(=O)CCN12,8.48
